ATXN2 expr inh: Primary qHTS for Inhibitors of ATXN expression; hit rate 0.72% among 360,000; AID 1745845, 2022; HEK-293 ATXN2-luciferase reporter, luminescence, 24 h; Potency, µM (series often up to 57 µM), for the others: at the top dose activity change, negative = inhibition, usual class: inhibitors; also: % is scaled to controls: 0 for no effect and ±100 for the full control effect; nearly all actives have a fitted effect of over 55% in size
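ATXN2-luciferase reporter cells (luciferase flanked by upstream and downstream ATXN2 gene portions) were treated 24 h at 37 °C with compounds at up to 57 uM. SteadyGlo luminescence gave expression; GF-AFC fluorescence gave viability.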
HT1080 IDH1KD tx: qHTS for induction of synthetic lethality in tumor cells producing 2HG: qHTS for the HT-1080-IDH1KD cell line. HT-1080 IDH1 knockdown viability, ATP luminescence, 48 h. Potency, µM (doses to about 46.1 µM), without a hit: at the top dose activity, negative = toxicity, hits mostly cytotoxic. hit rate 2% among 360,000;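 also: 0% = DMSO wells and -100% = cell-free medium wells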
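After a 2 h attachment period, IDH1KD HT-1080 cells took pin-transferred compound for 48 h at 37 °C; ATP-based luminescence after 10 min room-temperature reagent incubation reported viability.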
HT1080-NT tox: qHTS for induction of synthetic lethality in tumor cells producing 2HG: qHTS for the HT-1080-NT fibrosarcoma cell line; HT-1080-NT fibrosarcoma viability, CellTiter-Glo ATP luminescence, 48 h; AID 686970, 2013; Potency, µM (titrated, usually from 46.1 µM), inactives show at the top dose activity, negative = less viability, most hits filed as cytotoxic; hit rate 1.6% among 360,000;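 also: NT is the 2HG producing partner of a matched IDH1 knockdown line; 0% = DMSO-treated cells and -100% = media-only wells without cells; nearly all actives have a fitted effect of over 55% in size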
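Viability of the 2HG-overproducing fibrosarcoma line after 48 hours of compound exposure at 37 degrees C was determined by luminescence with CellTiter-Glo, and concentration-effect curves were then fitted and categorized.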
S2 tox: Viability Counterscreen for Primary qHTS for Inhibitors of ATXN expression; S2 cells (HEK-293 line with an ATXN2-luciferase reporter) viability, CellTiter-Fluor protease fluorescence, 24 h; Potency, µM (titrated, usually from 56.7 µM), most hits filed as cytotoxic; hit rate 0.49% among 400,000; AID 651635, 2014; also: nearly all actives have a fitted effect of over 40% in size
KB-3-1 cytotox: qHTS assay for MDR1-selective chemotherapeutics: Primary screen using the parental adenocarcinoma cell KB-3-1 | hit rate 1.4% among 400,000 | KB-3-1 viability, CellTiter-Glo ATP luminescence, 72 h | Potency, µM (highest dose often 46.1 µM), most hits filed as cytotoxic; also: % is scaled to controls: 0 for no effect and ±100 for the full control effect; nearly all actives have a fitted effect of over 60% in size
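Screening of KB-3-1 cells (DMEM, 10% FBS, phenol-red free) ran from lowest to highest compound concentration; after 72 h at 37 °C viability was read luminescently and curves fitted.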
KB-V1 cytotox: qHTS assay for MDR1-selective chemotherapeutics: Primary screen using the drug-selected MDR subline cells KB-V1 | KB-V1 MDR cells viability, CellTiter-Glo, 72 h | Potency, µM (highest dose often 46.1 µM), most hits filed as cytotoxic | hit rate 3.4% among 400,000; also: % is scaled to controls: 0 for no effect and ±100 for the full control effect; nearly all actives have a fitted effect of over 60% in size
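In this primary screen, KB-V1 cells overexpressing P-gp are incubated with library compounds (lowest to highest concentration) for 72 h at 37 degrees C before a luminescent ATP viability read.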
Numbers without * were called inactive; i = inactive; ? = inconclusive; . = no result given; ! = not active in a repeat. In the library only some 6.2% were active in any assay of this set; here they are far more common. Calls follow the shape of the dose curve; as a rule, active = well fitted curve in the direction sought with a large enough effect; inconclusive = small, poorly fitted or top-dose-only effect, or another doubt; inactive = no such curve, though single readings can be large; an effect the other way counts as inactive or inconclusive. Potency is read from the fitted curve at half-maximal effect.

SMILES	ATXN2 expr inh	HT1080 IDH1KD tx	HT1080-NT tox	S2 tox	KB-3-1 cytotox	KB-V1 cytotox
Cc1cccc(NC(=O)/C=C/c2ccc([N+](=O)[O-])s2)c1	8.9µM*	4.1µM*	2.9µM*	8.9µM*	5.8µM*	4.6µM*
O=C(NCC1Cc2cccc(-c3cccnc3)c2O1)c1cc(-c2ccccc2)n[nH]1 (stereo unspecified)	.	.	.	i	.	.
CCOC(=O)c1ccc(NS(=O)(=O)c2ccc3c(c2)CCN3C(=O)CC)cc1	-16%	.	.	?	i	i
C#CCOc1c(Br)cc(C2C(C(=O)OC)=C(C)NC3=C2C(=O)c2ccccc23)cc1OCC (stereo unspecified)	2%	.	.	?	4.6µM*	?
O=c1oc2ccc(Br)cc2cc1S(=O)(=O)c1ccc(F)cc1	?	15µM*	?	.	29µM*	?
COc1ccc(OC)c(-c2cc(C3CCN(c4cc(Cl)nc(N)n4)CC3)[nH]n2)c1	?	?	-11%	i	7.3µM*	3.3µM*
COc1ccc(Br)cc1C(=O)Nc1ccc(-c2nc3ncccc3o2)cc1C	10%	.	.	i	i	i
CC(C)CN(C(=O)COC(=O)C12CC3CC(CC(C3)C1)C2)c1c(N)n(Cc2ccccc2)c(=O)[nH]c1=O	14µM*	?	?	22µM*	?	i
COc1ccc(Nc2nc(NCc3ccco3)nc(N)c2[N+](=O)[O-])cc1	-8%	7%	0%	i	i	i
COc1ccc(C2CCCCCN2C(=O)C2CCN(S(=O)(=O)c3cccc(C(C)=O)c3)CC2)cc1 (stereo unspecified)	-4%	-3%	-6%	i	i	18µM*
CSc1cccc(Nc2nc3c(S(=O)(=O)c4ccccc4)nnn3c3ccc(Cl)cc23)c1	-1%	.	.	i	i	i
CC1=C(C(=O)Nc2ccccc2)C(c2ccc(Br)cc2)n2nc(CCCO)nc2N1 (stereo unspecified)	12%	.	.	i	i	i
Cc1nnc(N/N=C/c2ccccc2F)n1N	-18%	1%	8%	i	i	i
COc1ccccc1-c1ccc(Nc2cccc(C(C)=O)c2)nn1	33%	-25%	-2%	i	i	13µM*
Cc1ccc2cc(CCNC(=O)c3ccc(Br)o3)c(=O)[nH]c2c1	-6%	17%	0%	i	?	18µM*
CCOC(=O)C1=C(Cn2cnc3ccccc32)NC(=O)NC1c1cc(C)ccc1C (stereo unspecified)	?	?	?	32µM*	i	?
Nc1ncn([C@@H]2O[C@H](CO)[C@@H](O)[C@H]2O)c(=O)n1	6.3µM*!	1.8µM*	1.6µM*	i	?	?
Cc1ccc2nc(-c3ccc(NC(=O)C(F)(F)F)cc3)sc2c1	49%	.	.	i	?	i
COCCOC(=O)C1=C(C)N(c2ccccc2)C(=O)NC1c1cccc([N+](=O)[O-])c1 (stereo unspecified)	2%	-1%	3%	i	i	i
O=C(COC(=O)c1ccc2ccccc2n1)Nc1ccccc1F	9%	0%	4%	i	i	i
CC(=O)Nc1ccc(N2CCOCC2)c(S(=O)(=O)Nc2ccccc2Cl)c1	.	1%	0%	?	i	i
CCOc1ccc(S(=O)(=O)N2CCN(C(=O)c3cc4c(s3)CCCC4)CC2)cc1	9%	-1%	-3%	i	12µM*	3.3µM*
CN(Cc1ccccc1)S(=O)(=O)c1ccc(F)c(C(=O)Nc2ccccc2C(F)(F)F)c1	9%	.	.	i	i	i
CC1CCc2c(sc3nc(CN4CCOCC4)nc(Sc4ccccc4)c23)C1 (stereo unspecified)	2%	-2%	15%	i	i	8.2µM*
Cc1[nH]c(-c2ccc(F)cc2)cc1C(=O)N1CCN(c2ccc(Cl)cc2)CC1	14µM*	6%	3%	?	i	i
SMILES	ATXN2 expr inh	HT1080 IDH1KD tx	HT1080-NT tox	S2 tox	KB-3-1 cytotox	KB-V1 cytotox
CN(Cc1ccccc1)C(=O)c1ccc(CSc2nc3cccnc3n2Cc2ccccc2F)cc1	?	.	.	.	i	i
CC(=NNC(=S)Nc1cccc(Cl)c1)c1ccccn1	?	?	18µM*	?	?	?
Cc1cc(C(=O)Cn2nc(C(=O)O)c3ccccc3c2=O)c(C)n1-c1ccccc1	32%	-7%	5%	i	i	16µM*
CC(C)(C)OC(=O)N1CCC(c2nnc(SCc3ccccc3)o2)CC1	-19%	.	.	i	i	?
COc1ccc(-c2noc(C3CCCN(S(=O)(=O)c4ccc(C)c(Cl)c4)C3)n2)cc1OC (stereo unspecified)	-11%	25%	9%	?	i	3.7µM*
CCN(CC)CCNc1cccc2sc3ccccc3c(=O)c12	.	-14%	-3%	i	i	?
CNC(=S)N(CCc1c(C)[nH]c2ccccc12)Cc1cccnc1	-5%	0%	-2%	i	?	i
CCN(CC)CC(=O)Nc1cccc(S(=O)(=O)N2CCCC2)c1	-7%	-3%	-14%	i	i	i
Cc1c(NC(=O)c2cc(-c3ccccc3)nc3ccccc23)c(=O)n(-c2ccccc2)n1C	1%	3%	1%	i	.	.
Cc1cc(=O)oc2cc(OCC(=O)N3CCOCC3)c(Cl)cc12	5%	6%	5%	i	i	9.2µM*
CCCOC(=O)c1cccc(NC(=O)COc2ccc([N+](=O)[O-])cc2)c1	-20%	?	-11%	i	i	?
Cc1ccc(C(=O)N2CCc3ccccc3C2)cc1S(=O)(=O)N1CCOCC1	4%	0%	1%	i	i	?
Cc1ccccc1Nc1nc(N)nc(COC(=O)c2cccn2C)n1	46%	-8%	-1%	i	i	i

Compound activity (PubChem)
